Sampled rows, rich in hits. Any-hit rate of the full collection: about 7.3%.
HCV inhibitor – HCV inhibition. Huh7.5.1 HCVcc-Cre infection, luciferase reporter, 44 h. AID 651820. Potency, µM (doses to about 41.8 µM), without a hit: at the top dose activity change, negative = inhibition, actives largely listed as inhibitors. 340,000 compounds, 3.4% hits; note: potency is the fitted concentration of half-maximal effect
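Cells (1,000/well) were plated 4 h before compound, then infected with HCVcc-Cre virus (~0.5 moi). After 44 h further culture, infection was read as luciferase luminescence following a 15 min substrate incubation at room temperature.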
FMDV antiviral – foot and mouth disease virus antiviral activity; AID 1159524; Potency, µM (top dose mostly 57.9 µM), for the others: at the top dose activity change, negative = inhibition, actives largely listed as inhibitors; 410,000 compounds, 1.2% hits; FMDV antiviral cell-based qHTS; calls by dose curve; tested in HEK293T cells; note: read-out not given here; potency is the fitted concentration of half-maximal effect; nearly all actives have a fitted effect of over 45% in size
HCMV inh – inhibitors of human cytomegalovirus | HFF cells, HCMV-luciferase reporter, 72 h; active compounds read low | activity change, negative = inhibition, % at 57.5 µM | 410,000 compounds, 4.5% hits; in the data active = activity change below about -60%; inconclusive = no clear call, values can overlap the other calls; inactive = above about -39%
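Two-dose cell screen: HFF monolayers treated with compounds and infected with luciferase-expressing HCMV at 1 PFU/cell, 72 h at 37C, then lysed for luciferase measurement.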
AmpC inh detg – blocks E. coli AmpC beta-lactamase in detergent assay; P00811; AmpC hydrolysis of nitrocefin, absorbance 480 nm, 0.01% Triton; Potency, µM (top dose mostly 114 µM), without a hit: at the highest dose activity change, negative = inhibition, usual class: inhibitors; 370,000 compounds, 0.041% hits; AID 485294;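 note: potency is the fitted concentration of half-maximal effect; 0% = no-compound wells and -100% = no-enzyme wells; nearly all actives have a fitted effect of over 25% in size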
Target sequence (P00811 whole entry, looked up): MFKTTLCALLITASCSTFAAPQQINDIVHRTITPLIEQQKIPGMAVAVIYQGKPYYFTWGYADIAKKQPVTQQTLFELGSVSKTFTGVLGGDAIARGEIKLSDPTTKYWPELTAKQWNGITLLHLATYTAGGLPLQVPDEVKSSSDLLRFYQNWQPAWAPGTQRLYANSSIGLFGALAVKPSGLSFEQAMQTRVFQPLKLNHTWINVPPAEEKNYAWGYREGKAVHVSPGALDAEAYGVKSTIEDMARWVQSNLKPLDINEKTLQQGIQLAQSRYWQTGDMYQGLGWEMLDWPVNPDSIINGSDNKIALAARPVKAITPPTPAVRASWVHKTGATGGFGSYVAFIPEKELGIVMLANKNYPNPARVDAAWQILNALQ
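AmpC (5.3 nM in the dispensed reagent) in 20 mM phosphate pH 7.0 with 0.01% (detergent screen) or 0.0001% Triton X-100 was preincubated with compounds for 15 min at room temperature. Nitrocefin was then added from an 800 uM solution, and hydrolysis was followed at 480 nm.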
AmpC inh no detg – inhibitors of E. coli AmpC beta-lactamase without detergent | P00811 | AmpC nitrocefin hydrolysis, absorbance 480 nm, 0.0001% Triton | Potency, µM (highest dose often 57.1 µM), for the others: at the top dose activity change, negative = inhibition, usual class: inhibitors | 330,000 compounds, 0.52% hits | AID 485341;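 note: potency is the fitted concentration of half-maximal effect; plate controls were no compound for no effect and no enzyme for full effect; nearly all actives have a fitted effect of over 20% in size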
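20 mM phosphate pH 7.0 + 0.01% (detergent screen) or 0.0001% Triton X-100; 5.3 nM AmpC reagent; cpd preinc 15 min RT; nitrocefin (800 uM stock) to start; A480 q20 s × 4 min; Activity was normalised to no-enzyme and no-compound control wells.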
The depositor's hits bear a star; ? = inconclusive; nt = no result given; [ ] = another dose, or the depositor's remark. Unless noted, calls come from the whole dose curve; as a rule, active = well fitted curve in the direction sought with a large enough effect; inconclusive = small, poorly fitted or top-dose-only effect, or another doubt; inactive = no such curve, though single readings can be large; an effect the other way counts as inactive or inconclusive. Unless noted, % is set by controls: 0 for no effect and ±100 for the full control effect.

SMILES	HCV inhibitor	FMDV antiviral	HCMV inh	AmpC inh detg	AmpC inh no detg
Cc1cccc(NC(=O)CN2CCN(C(=O)c3c(C)nn(Cc4ccccc4)c3C)CC2)c1C	-5%	-16%	36	-8%	166%
Cc1ccc(CNC(=O)CCCn2nc(C)n3ccnc3c2=O)cc1	11%	-7%	-11	?	-15%
CN(CC(=O)Nc1ccccc1Cl)S(=O)(=O)c1ccc(C(=O)N2CCOCC2)s1	nt	-31%	-12	23%	nt
CN(C)S(=O)(=O)n1cc(/C=C(\NC(=O)c2ccccc2F)C(=O)NCCCn2ccnc2)c2ccccc21	-25%	28%	-1	-23%	329%
Cc1ccccc1Cn1nc(C)c(NC(=O)c2noc3c2CC(C(C)(C)C)CC3)c1C (stereo unspecified)	-5%	?	?	-2%	111%
CCOC(=O)C1(Cc2cccc(OC)c2)CCN(Cc2ccccc2)CC1	?	?	1	-5%	19%
O=C(c1csnn1)N1CCC2(CCCN(Cc3ccccc3)C2)CC1	nt	-5%	nt	nt	nt
COc1ccc2[nH]c3c(c2c1)CCN1C(=O)C(CC(=O)NC/C=C(\C)CCC=C(C)C)C[C@H](C(=O)N2CCOCC2)[C@@]31CCC1CCCC1 (stereo partly specified)	2.5µM*	-7%	8	nt	-5%
COc1cccc(Cn2c(=O)cc(C)c3c(C)nn(-c4ccc(C)cc4)c32)c1	nt	-22%	29	20%	nt
CNc1cncc(-c2cccc(C(=O)NC3CC3)c2)n1	nt	22%	17	nt	nt
[O-][n+]1ccccc1C(O)CSc1ccccc1 (stereo unspecified)	nt	nt	-27	nt	nt
CC(C)CN(C(=O)/C=C/c1nc2ccccc2s1)C1CCS(=O)(=O)C1 (stereo unspecified)	?	-8%	-32	-11%	16%
CC(C)C(=O)N1CCN(c2ccc(NC(=O)c3ccc(Br)o3)cc2)CC1	0%	-16%	-22	2%	-8%
COc1ccccc1Nc1nn2c(=O)c3ccc(C(=O)NCCC4=CCCCC4)cc3nc2s1	nt	?	-106*	23%	nt
COCCCNCCOCCSc1ccc(Cl)cc1	?	-7%	?	-8%	3%
COC(=O)c1c(-c2ccc(C)cc2)csc1NC(=O)c1c(-c2ccccc2)noc1C	7%	nt	-71*	-8%	-30%
COc1ccc(-n2nc(C(=O)NCC(=O)Nc3cc(OC)ccc3OC)c3ccccc3c2=O)cc1	?	?	-15	?	42%
Brc1ccc(-c2csc(-c3c[nH]c4ccccc34)n2)cc1	6.3µM*	29%	-10	0%	-32%
CN(C)S(=O)(=O)c1ccc2c(c1)C(=NO)c1cc(S(=O)(=O)N(C)C)ccc1-2	-21%	3%	-64*	1%	0%
COc1cc(C2Nc3ccc4ncccc4c3C3=C2C(=O)CC(C)(C)C3)cc(OC)c1O (stereo unspecified)	-1%	33%	-83*	-9%	-6%
CCC1(c2cccc(O)c2)CCCCN(C)C1 (stereo unspecified)	-66%	-15%	-68*	-3%	-13%
O=C(Nc1c(Cl)ccc2nsnc12)c1ccc([N+](=O)[O-])o1	?	-26%	-106*	1%	-11%
CC(C)(C)c1ccc(-n2ncc3c2CCCC3NC(=O)c2cnccn2)cc1 (stereo unspecified)	4.5µM*	-14%	-63*	-4%	133%
C=CCSC1=C(C#N)C(c2ccccc2Cl)C(C(=O)c2cccs2)C(O)(C(F)(F)F)N1 (stereo unspecified)	?	-23%	-70*	3%	-10%
Cn1c(=O)oc2cc(S(=O)(=O)NCCC(=O)N3CCc4ccccc4C3)ccc21	9%	-21%	32	?	-21%
SMILES	HCV inhibitor	FMDV antiviral	HCMV inh	AmpC inh detg	AmpC inh no detg
Nc1cc(Cl)c2nonc2c1[N+](=O)[O-]	4.5µM*	8.9µM*	-95*	-10%	-15%
Cc1cccnc1NC(=O)C1CCCN1S(=O)(=O)c1ccc(Cl)cc1 (stereo unspecified)	1%	-17%	28	2%	-3%
CC(O)C1C=CC=CC(=O)OC2CC3OC4C5OC5(C)CCC4(COC(=O)C4OC4(C)C(O)CO1)C2(C)C31CO1 (stereo unspecified)	nt	nt	-96*	nt	nt
CNC(=O)C1CCC(Cn2c(=O)c3sccc3n(CC(=O)N3CCCC3)c2=O)CC1 (stereo unspecified)	nt	-1%	-12	-7%	nt
CN(Cc1nc(-c2ccc(Cl)cc2)no1)S(=O)(=O)c1ccccc1	nt	-25%	-5	6%	nt
COc1ccc(C(=O)NCC(=O)NC2=NCCS2)cc1	5%	-11%	14	?	35µM*
O=C(CO/N=C/c1ccccc1)N1c2ccccc2Oc2ccccc21	-14%	-17%	-99*	-6%	-50%
O=C(COC(=O)c1cccc(F)c1)NC(=O)NCc1ccccc1	6%	-10%	8	nt	-23%
C/C(=N\NC(=O)c1cc2ccccc2cc1O)c1ccc(C)o1	-17%	23%	-14	1%	7.9µM*
CCCN(C(=O)c1ccc2c(SCC(=O)O)c3c(nc2c1)CCC3)c1cccc(C)c1	12%	-10%	-60*	0%	-10%
O=C(NC1CCCCC1)c1ccc(COc2ccccc2)o1	?	-17%	-4	0%	-8%
COc1ccccc1CNC(=O)C1(C)CCN1Cc1ccc(OC(F)(F)F)cc1 (stereo unspecified)	nt	-1%	-18	nt	nt
O=[N+]([O-])c1cc([N+](=O)[O-])c(Oc2cc(F)ccc2F)cc1NN1CCCCC1	2%	-17%	-85*	-5%	-9%
COc1ccc(OCCC(=O)NC2=NCCS2)cc1	4%	56%	10	1%	1%
Cc1cc(C)cc(NC(=O)Cn2c(-c3cncs3)nc3ccccc32)c1	nt	-20%	-27	-9%	nt
O=C(O)c1cc(Nc2cc(Cl)c3nonc3c2[N+](=O)[O-])ccc1O	-5%	-19%	31	-9%	-21%
COc1ccccc1N1CCN(CCCCN2C(=O)CCC2=O)CC1	nt	1%	nt	nt	nt
COc1ccc(CN2CCC(=O)N([C@H](CO)c3ccccc3)CC2)cc1OC	15%	-11%	19	?	15%
Cc1ccc(NC(=O)CCCc2c[nH]c3ccccc23)nc1	-22%	4%	-98*	4%	-10%
COc1ccc(N2CCN(C(=O)c3cc4c(=O)oc5ccc(C)cc5c4s3)CC2)cc1	nt	-16%	8	-9%	nt
CCOC(=O)C1=CCN(S(=O)(=O)c2ccccc2C(=O)OC)C1c1ccc(Cl)cc1 (stereo unspecified)	nt	-21%	-24	nt	nt
COc1ccc(Cn2c(C(=O)O)c(CNC3CCCCCC3)c3ccc(OC)cc32)cc1	nt	-3%	-100*	6%	nt
COc1ccc(NC(=O)c2nc(S(C)(=O)=O)ncc2N(Cc2ccc(C)cc2)Cc2ccco2)cc1Cl	nt	-18%	6	19%	nt
CCOc1ccc2nc3c(cc2c1)CN(CCOC)C(=NCCOC)S3	-18%	-9%	-61*	?	36%
COc1ccc(NC(=S)NC(NC(=O)c2cccc(C)c2)C(Cl)(Cl)Cl)c([N+](=O)[O-])c1 (stereo unspecified)	?	-3%	-11	0%	4µM*
CC(C)C(C)NC(=O)CSc1nc2scc(-c3ccco3)c2c(=O)n1-c1ccccc1 (stereo unspecified)	8%	0%	-63*	-6%	20%

Bioassay records deposited in PubChem by National Center for Advancing Translational Sciences (NCATS).
